# Measured values: PubChem BioAssay (Tox21)
# Where “and” joins values, the source holds several entries; their conditions need not be identical. Identical values can stand only once. Inconclusive results are not listed. Calls of active or inactive are those of the source. Calls come from the whole dose curve; as a rule, active = well fitted curve in the direction sought with a large enough effect in the repeat runs; inconclusive = weak or mixed curves; inactive = no such curve, though single readings can be large; an effect the other way counts as inactive or inconclusive.
# Experiment: qHTS assay for identifying genotoxic compounds that show differential cytotoxicity against isogenic chicken DT40 cell lines with known DNA damage response pathways - Rev3 mutant cell line (AID 743014); note: nearly all actives have a fitted effect of over 55% in size
# Conditions: chicken DT40 Rev3-/- viability, CellTiter-Glo, 40 h; series mostly up to 68.4 µM; activity, negative = cytotoxicity: at the top concentration
# % is set by controls: 0 for no effect and ±100 for the full control effect; potency is the fitted concentration of half-maximal effect.
SMILES,Potency,"activity, negative = cytotoxicity"
CCCCCCCCCCCC(=O)NCCCN(C)C,10.9 µM (active),–
CCCCCCCCCOC(=O)c1ccc(O)cc1,19.1 µM (active),–
CCOC(=O)c1nc(C(Cl)(Cl)Cl)n(-c2ccc(Cl)cc2Cl)n1,34.4 µM (active),–
OCc1c[nH]c2ccccc12,51.4 µM (active),–
CCCCCCCCCCCCCCCC(=O)OC[C@H](O)[C@H]1OC(=O)C(O)=C1O,–,1.89% (inactive)
Oc1ccc(N=Nc2ccccc2)cc1,61.9 µM (active),–
CSc1ccc(/C=C2/C(C)=C(CC(=O)O)c3cc(F)ccc32)cc1,–,0.452% (inactive)
c1cc(C(c2ccc(OCC3CO3)cc2)c2ccc(OCC3CO3)cc2)ccc1OCC1CO1 (stereo unspecified),0.969 µM (active),–
CC[C@H]1O[C@]2(CC[C@@H]1C)C[C@@H]1C[C@@H](C/C=C(\C)C[C@@H](C)/C=C/C=C3\CO[C@@H]4[C@H](O)C(C)=C[C@@H](C(=O)O1)[C@]34O)O2,6.8 µM (active),–
CCCCc1oc2ccc(NS(C)(=O)=O)cc2c1C(=O)c1ccc(OCCCN(CCCC)CCCC)cc1,13.3 µM (active),–
CC(C)(C)c1ccc(C(=O)CCCN2CCC(OC(c3ccccc3)c3ccccc3)CC2)cc1,5.31 µM (active),–
CCCCN(CCCC)c1ccc(C(=O)c2ccccc2C(=O)O)c(O)c1,–,2.88% [at 95 µM] (inactive)
CCCC(c1cc(C(C)(C)C)c(O)cc1C)c1cc(C(C)(C)C)c(O)cc1C,12.3 µM (active),–
CN(C/C=C/C#CC(C)(C)C)Cc1cccc2ccccc12,–,9.23% (inactive)
CC(C)(C)NC(=O)[C@@H]1C[C@@H]2CCCC[C@@H]2CN1C[C@@H](O)[C@H](Cc1ccccc1)NC(=O)[C@H](CC(N)=O)NC(=O)c1ccc2ccccc2n1,13.3 µM (active),–
Oc1c(Cl)cc(Cl)c2cccnc12,3.76 µM (active),–
O=C(Nc1ccc(Oc2ccc(Cl)cc2)c(Cl)c1)c1cc(I)cc(I)c1O,–,-6.35% (inactive)

SMILES,Potency,"activity, negative = cytotoxicity"
N=C1N=C(N)c2ccccc21,17.2 µM (active),–
CCN(CC)CCCC(C)Nc1c2ccc(Cl)cc2nc2ccc(OC)cc12 (stereo unspecified),5.96 µM (active),–
Cc1nc(-c2ccc3c(c2)CCN(CCC2CCC(NC(=O)/C=C/c4ccc(F)cc4)CC2)CC3)no1 (stereo unspecified),0.687 µM (active),–
CCCCCCCCCCCC[N+](C)(C)CCCCCCCCCCCC,3.86 µM (active),–
CC1(C)CCC(C)(C)c2cc(C(=O)Nc3ccc(C(=O)O)cc3)ccc21,19.3 µM (active),–
CSc1ccc2c(c1)C(N1CCN(C)CC1)Cc1ccccc1S2 (stereo unspecified),6.68 µM (active),–
Oc1ccc2cc(SSc3ccc4cc(O)ccc4c3)ccc2c1,19.4 µM (active) and 21.7 µM (active),–
CCCCC(CC)COP(=O)(O)OCC(CC)CCCC (stereo unspecified),–,-8.07% (inactive)
O=C(Nc1cccc(C(F)(F)F)c1)c1cc(Br)cc(Br)c1O,5.96 µM (active) and 7.7 µM (active),–
Cc1ccc(O)c(C(C)(C)C)c1,13.7 µM (active),–
CCCCCOC(=O)CCCC,–,-9.97% (inactive)
CCc1cc(Cc2cc(CC)c(N)c(CC)c2)cc(CC)c1N,61.1 µM (active),–
CCCCCCCCS(=O)C(C)Cc1ccc2c(c1)OCO2 (stereo unspecified),69.9 µM (active),–
NNc1nc(-c2ccc([N+](=O)[O-])cc2)cs1,1.72 µM (active),–
O=c1[nH]sc2ccccc12,0.433 µM (active),–
C/C=C1/C(=O)C[C@H]2[C@@H]3CCC4=CC(=O)CC[C@]4(C)[C@H]3CC[C@]12C,13.6 µM (active),–

# Experiment: qHTS assay for identifying genotoxic compounds that show differential cytotoxicity against isogenic chicken DT40 cell lines with known DNA damage response pathways - Rad54/Ku70 mutant cell line (AID 743015); note: nearly all actives have a fitted effect of over 60% in size
# Conditions: DT40 Rad54/Ku70 mutant viability, CellTiter-Glo, 40 h; series mostly up to 66.8 µM; activity change, negative = cytotoxicity: at the top concentration
SMILES,Potency,"activity change, negative = cytotoxicity"
CCCCCCCCCCCC(=O)NCCCN(C)C,6.86 µM (active),–
CCCCCCCCCOC(=O)c1ccc(O)cc1,19.1 µM (active),–
CCOC(=O)c1nc(C(Cl)(Cl)Cl)n(-c2ccc(Cl)cc2Cl)n1,30.6 µM (active),–
OCc1c[nH]c2ccccc12,64.8 µM (active),–
CCCCCCCCCCCCCCCC(=O)OC[C@H](O)[C@H]1OC(=O)C(O)=C1O,inactive,–
CSc1ccc(/C=C2/C(C)=C(CC(=O)O)c3cc(F)ccc32)cc1,–,1.09% (inactive)
c1cc(C(c2ccc(OCC3CO3)cc2)c2ccc(OCC3CO3)cc2)ccc1OCC1CO1 (stereo unspecified),13.7 µM (active),–
CC(C)OC(=O)c1cc2c(OCC(O)CNC(C)(C)C)cccc2[nH]1 (stereo unspecified),26.6 µM (active),–
CC[C@H]1O[C@]2(CC[C@@H]1C)C[C@@H]1C[C@@H](C/C=C(\C)C[C@@H](C)/C=C/C=C3\CO[C@@H]4[C@H](O)C(C)=C[C@@H](C(=O)O1)[C@]34O)O2,6.06 µM (active),–
CCCCc1oc2ccc(NS(C)(=O)=O)cc2c1C(=O)c1ccc(OCCCN(CCCC)CCCC)cc1,18.8 µM (active),–
CC(C)(C)c1ccc(C(=O)CCCN2CCC(OC(c3ccccc3)c3ccccc3)CC2)cc1,5.96 µM (active),–
CCCC(c1cc(C(C)(C)C)c(O)cc1C)c1cc(C(C)(C)C)c(O)cc1C,12.3 µM (active),–
CC(C)(C)NC(=O)[C@@H]1C[C@@H]2CCCC[C@@H]2CN1C[C@@H](O)[C@H](Cc1ccccc1)NC(=O)[C@H](CC(N)=O)NC(=O)c1ccc2ccccc2n1,16.8 µM (active) and 55.2 µM (active),–
Oc1c(Cl)cc(Cl)c2cccnc12,4.22 µM (active),–
O=C(Nc1ccc(Oc2ccc(Cl)cc2)c(Cl)c1)c1cc(I)cc(I)c1O,–,-16.8% (inactive)
N=C1N=C(N)c2ccccc21,17.2 µM (active),–
CCN(CC)CCCC(C)Nc1c2ccc(Cl)cc2nc2ccc(OC)cc12 (stereo unspecified),6.68 µM (active),–

SMILES,Potency,"activity change, negative = cytotoxicity"
Cc1nc(-c2ccc3c(c2)CCN(CCC2CCC(NC(=O)/C=C/c4ccc(F)cc4)CC2)CC3)no1 (stereo unspecified),0.546 µM (active),–
CN(C)c1ccc(C2(c3ccc(N(C)C)cc3)OC(=O)c3cc(N(C)C)ccc32)cc1,15.3 µM (active),–
CCCCCCCCCCCC[N+](C)(C)CCCCCCCCCCCC,4.33 µM (active),–
CC1(C)CCC(C)(C)c2cc(C(=O)Nc3ccc(C(=O)O)cc3)ccc21,21.7 µM (active),–
CSc1ccc2c(c1)C(N1CCN(C)CC1)Cc1ccccc1S2 (stereo unspecified),9.44 µM (active),–
Oc1ccc2cc(SSc3ccc4cc(O)ccc4c3)ccc2c1,24.4 µM (active) and 27.3 µM (active),–
O=C(Nc1cccc(C(F)(F)F)c1)c1cc(Br)cc(Br)c1O,6.68 µM (active) and 4.86 µM (active),–
Cc1ccc(O)c(C(C)(C)C)c1,15.3 µM (active),–
CCCCCOC(=O)CCCC,–,-5.39% (inactive)
CCc1cc(Cc2cc(CC)c(N)c(CC)c2)cc(CC)c1N,54.5 µM (active),–
CCCCCCCCn1sc(Cl)c(Cl)c1=O,0.686 µM (active),–
CCCCCCCCS(=O)C(C)Cc1ccc2c(c1)OCO2 (stereo unspecified),69.9 µM (active),–
NNc1nc(-c2ccc([N+](=O)[O-])cc2)cs1,4.33 µM (active),–
O=c1[nH]sc2ccccc12,0.686 µM (active),–
CNCc1cc(F)ccc1Oc1ccc(Cl)c(Cl)c1,13.7 µM (active),–
C/C=C1/C(=O)C[C@H]2[C@@H]3CCC4=CC(=O)CC[C@]4(C)[C@H]3CC[C@]12C,19.3 µM (active),–
